An excerpt weighted towards active compounds, which were near 5.4% of everything screened.
Calb FLC: C. albicans growth modulation with fluconazole; C. albicans CaCi-2 (fluconazole-resistant clinical isolate) + fluconazole, Alamar Blue growth, 48 h; 300,000 compounds, 0.57% hits; growth inhibition, % (concentration not given with the values);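 active = growth inhibition above about 58% in most replicates, limit read from the data, passing the limit was not always enough; inconclusive = exactly half the replicates above a set limit; inactive = most replicates below a set limit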;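 also: all wells also contain fluconazole at 8 µg/ml as a sub-toxic cotreatment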
CSC inhib: blocks cancer stem cells; cancer stem cell-like cells viability, luminescence; inhibition, % at 7.5 µM; 300,000 compounds, 1.1% hits; AID 2717; in the data active = inhibition above about 75%; inconclusive = no clear call, values can overlap the other calls; tested in HMLE shEcad cells
PP1 inh: PP1-alpha (human) inhibition in PP5 counter-screen; inhibition, % at 6.7 µM; P62136; AID 2235; 320,000 compounds, 0.9% hits; purified PP1alpha, OMFP fluorescence;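 active = inhibition above the mean inhibition of all tested compounds plus 3 SD, computed separately for each screening campaign, cut at about 15% in these data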
ALR H2O2 inh: human ALR oxidase inhibition via reduced H2O2 | AID 485317 | inhibition, % (test concentration not listed) | purified ALR, DTT oxidation, H2O2 HRP-luminol luminescence | P55789 | 290,000 compounds, 3.8% hits;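 active = mean replicate inhibition above about 79%, with every replicate also reaching it, limit read from the data; inconclusive = only one of the two criteria met; inactive = mean below limit and not every replicate reaching it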
PP5 primary: blocks human protein phosphatase 5 activity. inhibition, % at 6.7 µM. P53041. purified PP5c, OMFP substrate fluorescence. 320,000 compounds, 0.18% hits;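 active = inhibition above the campaign's mean inhibition across all tested compounds plus 3 SD, cut at about 9.5% in these data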
Target sequence (P53041 whole entry, looked up): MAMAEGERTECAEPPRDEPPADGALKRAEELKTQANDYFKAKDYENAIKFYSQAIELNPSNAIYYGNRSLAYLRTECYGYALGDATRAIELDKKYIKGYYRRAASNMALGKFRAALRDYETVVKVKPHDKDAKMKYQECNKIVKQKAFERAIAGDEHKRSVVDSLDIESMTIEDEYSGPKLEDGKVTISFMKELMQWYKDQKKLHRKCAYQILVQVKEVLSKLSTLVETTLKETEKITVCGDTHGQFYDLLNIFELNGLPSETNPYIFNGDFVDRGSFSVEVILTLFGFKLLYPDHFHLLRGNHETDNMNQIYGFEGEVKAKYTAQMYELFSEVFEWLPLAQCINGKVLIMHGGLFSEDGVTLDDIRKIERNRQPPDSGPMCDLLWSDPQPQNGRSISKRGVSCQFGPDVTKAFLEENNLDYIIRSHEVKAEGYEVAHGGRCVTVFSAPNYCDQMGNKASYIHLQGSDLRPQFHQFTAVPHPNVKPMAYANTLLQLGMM
Numbers stand for hits; n = inactive; u = inconclusive; x = not tested or not shown.

SMILES	Calb FLC	CSC inhib	PP1 inh	ALR H2O2 inh	PP5 primary
CCOc1cc(C(=O)NC(C)COC)cc(OCC)c1OCC (stereo not given)	n	n	n	n	n
CCOC(=O)C1=C(CSc2nc3c(cc2C#N)CN(C)CC3)OC(N)=C(C#N)C1c1ccc(F)cc1 (stereo not given)	n	n	16	n	n
CCCCOc1ccc(-c2nc(=S)[nH][nH]2)cc1	n	n	n	99	n
N/C(=N\O)c1ccccc1N1CCCCC1	n	n	n	90	n
O=C(Cc1ccc(F)cc1)N1CCN(c2ccc(F)cc2)CC1	n	n	n	x	n
CN1CCc2c(sc3c2C(=O)NC(c2ccc(-c4cccc(Cl)c4)o2)N3)C1 (stereo not given)	n	n	n	n	n
CCc1ccc(N2CC(C(=O)N/N=C/c3cc([N+](=O)[O-])ccc3O)CC2=O)cc1 (stereo not given)	106	n	n	n	n
COc1cccc(-c2nn(-c3ccccc3)cc2CN(C)C(C)c2ccncn2)c1 (stereo not given)	n	n	n	n	n
Cc1cc(-c2cc(C(=O)O)c3ccccc3n2)c(C)s1	80.4	n	n	n	n
C=CCOc1c(Br)cc(CNc2ccc3[nH]c(=O)[nH]c3c2)cc1OCC	n	n	n	u	n
Fc1ccc2cnc(C3=CCCCC3)cc2c1	x	n	x	n	x
CC(C)C(=O)NNc1ccccc1	n	n	n	n	n
Cc1cc2n(n1)C(c1ccccc1)Nc1ccccc1-2 (stereo not given)	n	n	n	90.7	n
CCOC(=O)c1[nH]c2ccccc2c1NC(=S)Nc1cccc(C)c1	n	n	n	98	n
COC(=O)Nc1ccc(SCC(=O)c2ccc(Cl)cc2)cc1	n	n	n	x	n
CS(=O)(=O)n1nc(NCc2cccs2)nc1NCc1cccs1	n	n	n	x	n
Oc1ccc(CN2CCN(Cc3ccccc3)CC2)c2cccnc12	60.3	n	n	n	n
O=C(C1CCCN(S(=O)(=O)c2cnc[nH]2)C1)N1CCN(c2ccc(Cl)cc2)CC1 (stereo not given)	n	n	n	96	n
CCOc1ccccc1N1C(=O)CC(Sc2n[nH]c(-c3ccccc3)n2)C1=O (stereo not given)	n	n	n	99	n
CN(C)c1ccc(-c2n(C)c3ccccc3[n+]2C)cc1	101.7	x	n	n	n
Cc1ccc(CN(C(=O)c2ccco2)C2CCS(=O)(=O)C2)cc1 (stereo not given)	n	n	n	n	n
COc1cc(/C=C2\SC(=O)NC2=O)ccc1Oc1ccc([N+](=O)[O-])cn1	n	n	n	98	n
COC(=O)C(N)Cc1ccc(O)c(O)c1 (stereo not given)	n	n	n	99.2	n
COc1ccc(NC(=O)CSc2nnc(-c3cccnc3)o2)c(OC)c1	n	n	n	98	n
COc1cc(/C=N/NC(=O)NC2CCCCC2)cc(OC)c1O	n	n	n	98.9	n
SMILES	Calb FLC	CSC inhib	PP1 inh	ALR H2O2 inh	PP5 primary
Cc1cc(C)nc(N/N=C/C2=C(N3CCOCC3)C(=C/c3ccccc3)/CC2)n1	n	n	n	n	n
CN(C)N1C(=O)CC(NNC(=O)c2ccncc2)C1=O (stereo not given)	n	n	n	86	n
CCOC(=O)c1ccccc1OCc1cc(/C=N/NC(=O)c2cccnc2)ccc1OC	n	n	n	n	n
NS(=O)(=O)c1ccc(NC(=O)CSC2=NC(=O)C(c3ccccc3)C(=O)N2)cc1 (stereo not given)	n	n	n	99	n
COC(=O)c1cc(-c2cccs2)nn1-c1ccccc1	n	n	n	n	n
CCOc1ccccc1C(=O)NCC(=O)NCC1CCCCC1	n	n	n	n	n
O=C(NC(=S)Nc1ccccc1[N+](=O)[O-])c1ccco1	n	n	n	95	n
CCOc1ccccc1NC(=O)c1cc(C(=O)Nc2ccccc2OCC)cc(N2C(=O)CCC2=O)c1	n	n	n	n	n
COc1ccc2oc(=Nc3cc(F)ccc3F)c(C(N)=O)cc2c1	n	n	n	n	n
O=C(N/N=C/c1c(O)ccc2ccccc12)Nc1ccccc1	n	n	n	n	n
COc1cc(/C=N/Nc2ccnc(=O)[nH]2)ccc1O	n	n	x	98.1	x
CN1C[N+]([O-])=C(c2ccccc2)C1(C)C	n	n	n	n	n
CCCCCCCCCCCCN1[C@@H](CC(=O)O)c2cc(C(F)(F)F)ccc2S1(=O)=O	n	104	n	98	n
CC(=O)Nc1nc(-c2cccs2)cs1	n	n	n	n	n
COCCCNC(=S)N1CCN(C)CC1	n	n	n	n	n
Cc1nnc(SC(=O)N2c3ccccc3Sc3ccccc32)s1	n	n	n	n	n
COc1cc(Br)cc(/C=C/c2ccc3cccc(O)c3n2)c1OC	n	n	n	n	n
N#Cc1c(NC(=O)c2ccc(Cn3cc(Br)cn3)o2)sc2c1CCCCC2	n	106	n	n	n
O=C(O)c1ccccc1NC(=O)c1cc(-c2ccccc2)nc2ccccc12	n	n	n	98.2	n
COc1ccc(-n2cnc3cc(NS(=O)(=O)c4ccccc4)ccc32)cc1	n	n	n	x	n
COc1ccc(/C=C/c2nnc(NC(=O)COc3ccccc3)s2)cc1	n	n	n	x	n
CC(=O)OCC12COC3c4ccccc4OC(C)(CC1C)C3C2C (stereo not given)	106	n	n	n	n
O=C(NCCCl)NNC(=O)c1cc2ccccc2cc1O	n	n	n	n	n
COc1cc(C(Nc2ccccn2)c2ccc3ccc(C)nc3c2O)cc(OC)c1O (stereo not given)	113	n	n	n	n
Cc1cc(C)cc(OCc2nnc(SCC(=O)c3ccccc3)o2)c1	n	n	n	n	n
SMILES	Calb FLC	CSC inhib	PP1 inh	ALR H2O2 inh	PP5 primary
Cc1ccc(C)c(NC(=O)C(NCC(C)(C)N2CCOCC2)c2ccccc2)c1 (stereo not given)	n	n	n	x	n
CCOC(=O)CC1C(=O)NCCN1C(=O)c1c(F)cccc1F (stereo not given)	n	n	n	n	n
CC(C)CN1CC(C(=O)O)CC1=O (stereo not given)	n	n	n	n	n
C=CCN1CCc2cc(O)c(O)cc2C(c2ccccc2)C1 (stereo not given)	x	n	n	98	n
CCC(C)N(C(=O)COC(=O)c1cc([N+](=O)[O-])ccc1N)C1CCS(=O)(=O)C1 (stereo not given)	n	n	n	n	n
COC(=O)c1sc(N2C(=O)C(O)=C(C(=O)c3ccc(C)o3)C2c2ccco2)nc1C (stereo not given)	n	n	n	n	n
CCOCCC(=O)Nc1nnc(CCc2ccccc2)s1	n	x	x	n	x
O=C(O)c1ccc(CSc2nc3ccc(NC(=O)c4ccccc4C(=O)O)cc3s2)cc1	n	x	n	99	n
COCCN(CCOC)S(=O)(=O)c1ccc(C(=O)Nc2nc(C)c(C(C)=O)s2)cc1	n	n	n	100	n
NS(=O)(=O)c1ccc(CCNC(=O)CN2CCN(c3ccccc3F)CC2)cc1	n	n	n	n	n
O=C(NCC(c1cccnc1)N1CCN(c2ccccc2)CC1)C1CCCCC1 (stereo not given)	n	n	n	88	n
O=C(NC(=S)Nc1ccc(N2CCCCC2)c(Cl)c1)c1ccc2c(c1)OCCO2	n	89	n	n	n
COc1ccccc1N1CCN(C(=O)CN(C)S(=O)(=O)c2ccc3c(c2)c(=O)n(C)c(=O)n3C)CC1	n	n	n	n	n
CCOc1ccc(NC2=C(OC)C(=O)c3ccccc3C2=O)cc1	n	n	n	n	n
CCc1c(C(=O)NNC(=O)Nc2ccc3c(c2)OCO3)csc1C	n	n	x	n	x
CCN(C1CCCCC1)S(=O)(=O)c1ccc(OC)c(C)c1	n	n	n	x	n
CN(CC(=O)Nc1cccc(F)c1)C(=O)CCc1nc2sc3c(c2c(=O)[nH]1)CCCC3	n	n	n	91.2	n
